HTR5A inv ctr: counter-screen for OPRM1-OPRD1 inverse agonists: human HTR5A inverse agonism. P47898. inhibition, % at 9.3 µM. HTR5A cell line, luminescence. actives 0.083% (n = 340,000); in the data active = inhibition mostly above about 23%, no sharp cut-off; inactive = mostly below about 18%;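 note: 0% = cells with DMSO and 100% = no-cell wells with DMSO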
HTR5A ag ctr: activates human HTR5A in OPRM1-OPRD1 agonist counter-screen; P47898; HTR5A agonist assay, luminescence, cell-based; activation, % at 9.3 µM; actives 0.61% (n = 340,000); in the data active = activation mostly above about 9.5%, no sharp cut-off; inactive = mostly below about 7.6%;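 note: 0% = cells with vehicle only and 100% = reference agonist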
MOR-DOR inv ag-1: inverse agonists of human mu-delta opioid receptor heterodimerization | actives 0.21% (n = 340,000) | inhibition, % at 9.3 µM | AID 504357 | cell-based MOR-DOR heterodimer luminescence, inverse agonism | P35372+P41143; in the data active = inhibition above about 22%, passing the limit was not always enough;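 note: 0% = cells with DMSO and 100% = wells without cells with DMSO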
Target sequence (P35372 whole entry, looked up): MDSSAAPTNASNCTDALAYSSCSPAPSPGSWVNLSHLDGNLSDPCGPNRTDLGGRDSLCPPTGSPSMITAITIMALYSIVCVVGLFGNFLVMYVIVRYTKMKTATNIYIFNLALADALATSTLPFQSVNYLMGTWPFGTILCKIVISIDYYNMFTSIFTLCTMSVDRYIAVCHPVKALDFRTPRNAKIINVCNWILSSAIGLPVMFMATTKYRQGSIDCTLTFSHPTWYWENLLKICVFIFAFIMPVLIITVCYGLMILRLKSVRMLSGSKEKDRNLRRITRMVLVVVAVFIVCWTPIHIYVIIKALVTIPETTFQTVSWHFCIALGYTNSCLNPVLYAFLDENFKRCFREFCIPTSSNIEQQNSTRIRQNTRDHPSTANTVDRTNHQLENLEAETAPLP
Target sequence (P41143 whole entry, looked up): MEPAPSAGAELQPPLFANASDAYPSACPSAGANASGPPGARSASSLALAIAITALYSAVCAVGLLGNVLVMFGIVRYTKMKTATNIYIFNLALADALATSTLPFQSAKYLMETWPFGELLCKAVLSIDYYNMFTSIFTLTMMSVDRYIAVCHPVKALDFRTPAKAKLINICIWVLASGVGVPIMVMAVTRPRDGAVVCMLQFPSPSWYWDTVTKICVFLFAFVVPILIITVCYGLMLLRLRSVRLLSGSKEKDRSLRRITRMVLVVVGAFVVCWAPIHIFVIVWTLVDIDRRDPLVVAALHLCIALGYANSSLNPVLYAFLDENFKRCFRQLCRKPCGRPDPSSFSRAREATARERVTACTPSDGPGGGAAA
OPRM1-OPRD1 ag: OPRM1-OPRD1 heterodimerization agonism | P35372+P41143 | cells, luminescence | activation, % at 9.3 µM | actives 0.3% (n = 340,000); in the data active = activation above about 18%;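 note: 0% = vehicle-treated cells and 100% = reference agonist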
MOR-DOR inv ag-2: counter-screen for HTR5A inverse agonists: OPRM1-OPRD1 heterodimerization inverse agonism; shares compounds with HTR5A inv ctr; inhibition, % at 9.3 µM; 190 tested, under 10 active; U2OS counter-screen cells, complementation luminescence;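 note: 0% = cells with DMSO and 100% = wells without cells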
HTR5A inv confrm: HTR5A (human) inverse agonism, confirmation. shares compounds with HTR5A inv ctr. HTR5A-expressing cells, luminescence. inhibition, % at 9.3 µM. 190 tested, under 10 active. AID 504916;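 note: 0% = cells with DMSO and 100% = no cells with DMSO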
Numbers without * were called inactive; i = inactive; nt = no result given. Only some compounds are listed: those with a hit (about 1.1% of all), similar ones and a draw of the others. Unless noted, the rule behind the calls is not given here.

SMILES | HTR5A inv ctr | HTR5A ag ctr | MOR-DOR inv ag-1 | OPRM1-OPRD1 ag | MOR-DOR inv ag-2 | HTR5A inv confrm
CCCOc1cccc(C(=O)N/N=C/c2ccoc2)c1 | 45.2* | 8.5 | 18.8 | -3.5 | -6.5 | -4.6
CSc1ccc(NC(=O)NCc2ccccc2)cc1 | 31.3* | -0.6 | 9.7 | -1.8 | -22.0 | 6.9
CCN(CC(=O)NCc1cccs1)C(=O)/C=C/c1cc(OC)c(OC)c(OC)c1 | 3.2 | -1.3 | 20.9 | -4.0 | nt | nt
CC(C)NC(=O)c1cnc(N2CCN(c3ccccn3)CC2)c2ccccc12 | 44.2* | 4.4 | 0.3 | -0.1 | -18.3 | 5.0
O=C(C1CCN(S(=O)(=O)c2ccc(Cl)s2)CC1)N1CCN(c2ccccc2)CC1 | 4.3 | -1.7 | -1.5 | 0.3 | nt | nt
COCCn1c(SCC(=O)NNC(=O)c2cc(Cl)ccc2OC)nnc1-c1ccncc1 | 43.4* | -17.6 | 5.8 | -1.4 | -24.1 | -153.6
COCc1nnc(NC(=O)c2ccc(S(=O)(=O)N(C)Cc3ccccc3)cc2)o1 | 32.5* | -13.4 | -4.3 | 0.8 | 25.8 | 4.2
COc1ccc(C(=O)NNC(=O)c2cccs2)cc1S(=O)(=O)N1CCOCC1 | -1.7 | 0.7 | -10.1 | 2.4 | nt | nt
CCCC(=O)Nc1ccc(S(=O)(=O)Nc2cc(OC)ncn2)cc1 | 14.3 | 2.9 | 5.5 | -1.7 | nt | nt
CCOc1cccc2sc(N(CCCN(C)C)C(=O)c3ccc(S(=O)(=O)N(CC)Cc4ccccc4)cc3)nc12 | 0.1 | 6.2 | -14.2 | 2.6 | nt | nt
O=S(=O)(c1ccc(Br)cc1Cl)N1CCN(CCO)CC1 | -7.8 | 1.8 | 17.8 | -3.8 | nt | nt
CN(C(=O)c1cccc(NC(=O)Cc2ccc(NC(=O)C3CCN(C(=O)CCc4ccccc4)CC3)cc2)c1)C1CCCCC1 | -23.6 | 6.9 | -1.3 | 0.3 | nt | nt
Cc1ccc(C(=O)NNc2ncnc3c2cnn3C)cc1 | -20.1 | 3.7 | 21.2 | -4.0 | nt | nt
CCCN1Cc2cccc(C(=O)NCc3ccccc3OC)c2C1=O | 37.0* | 3.1 | 9.6 | -1.6 | -236.3 | -40.8
CCN(CC)C(=O)CSc1nc2ccccc2c(=O)n1OC(C)C | 37.8* | 8.0 | 8.1 | -1.6 | i | 11.2
CC(C)N(C(=O)[C@H]1C[C@H](CC(=O)NCCCN(C)C)C(=O)N2CCc3c([nH]c4cc(CCC(=O)N(C)C)ccc34)[C@]12C)C(C)C | -8.0 | 2.3 | 18.1 | -3.7 | nt | nt
CC(Sc1nnc(C2CC2)n1C1CC1)C(=O)NC1(C#N)CCCCC1 (centres undefined) | 5.2 | -2.3 | 10.4 | -2.6 | nt | nt
O=[N+]([O-])c1ccc2nc(NN=Cc3ccc(O)cc3)sc2c1 | 29.8* | -7.3 | 11.3 | -2.2 | -24.8 | -0.1
O=C(CCN1C(=O)C2C3CCC(C3)C2C1=O)OCC(=O)c1ccc(Br)cc1 (centres undefined) | -7.6 | 2.1 | 15.7 | -2.8 | nt | nt
O=C(NN1C(=O)/C(=C/c2ccc(O)c([N+](=O)[O-])c2)SC1=S)c1ccccc1Cl | 28.5* | -2.8 | 26.4 | -5.4 | -71.4 | 1.3
Oc1c(C(Nc2ccccn2)c2cccnc2)cc(Cl)c2cccnc12 (centres undefined) | 53.7* | -26.0 | -11.5 | 2.2 | 55.5* | 76.7*
Cc1ccc(S(C)(=O)=O)cc1C(=O)OCC(=O)N1CCCC1=O | -17.0 | 1.6 | 1.8 | -0.3 | nt | nt
COc1ccc(-n2c(-c3ccc(Cl)cc3)c[nH]c2=S)cc1 | 37.6* | -10.7 | 15.5 | -3.4 | 33.4* | 21.1
NNc1nc(-c2ccccc2)c2cc(Br)ccc2n1 | 4.1 | -1.1 | 20.4 | -4.6 | nt | nt
CC(C)C[C@@H](CO)N1CCN(Cc2cccnc2)CCC1=O | 28.5* | -9.7 | 9.0 | -1.6 | -7.9 | -5.0
SMILES | HTR5A inv ctr | HTR5A ag ctr | MOR-DOR inv ag-1 | OPRM1-OPRD1 ag | MOR-DOR inv ag-2 | HTR5A inv confrm
Cc1ccc(S(=O)(=O)Nc2cccc(C(=O)NCC(c3ccco3)N(C)C)c2)cc1F (centres undefined) | 1.6 | -0.6 | -43.9 | 8.4 | nt | nt
CCO[C@@H]1OC(C(=O)N2CCN(Cc3ccccc3)CC2)=C[C@H](c2ccc(Br)cc2)[C@H]1CCCO | 36.6* | -7.0 | 12.0 | -2.1 | 18.0 | 2.5
Cc1cc2n(n1)C(c1ccc3c(c1)OCO3)Nc1c(C)cccc1-2 (centres undefined) | 32.8* | -4.9 | -12.7 | 2.6 | -45.0 | -5.0
CCN(CC(=O)NCc1cccs1)C(=O)c1cccc(S(=O)(=O)N(CC)c2ccccc2)c1 | 10.4 | 1.2 | 2.3 | -0.6 | nt | nt
COc1cccc(CNCc2ccccc2Br)c1OC | 35.8* | -6.1 | 0.9 | -0.2 | -47.9 | 18.7
CCN(CC(=O)Nc1ccc2c(c1)OCCO2)C(=O)c1cc(Cl)nc2ccccc12 | 33.4* | -13.7 | 14.4 | -3.5 | -32.4 | -6.9
CC1CN(C(=O)CCC(=O)NC2CCCCC2)c2ccccc2S1 (centres undefined) | -2.6 | 0.9 | -2.1 | 0.4 | nt | nt
CCOC(=O)c1sc(NNC(=O)c2ccc(C)cc2)nc1C | -16.1 | -0.1 | 2.5 | -0.5 | nt | nt
N#Cc1ccccc1COC(=O)c1ccc(Br)o1 | -14.2 | 5.0 | 13.9 | -2.2 | nt | nt
O=C(CN1CCN(S(=O)(=O)c2ccc(F)cc2)CC1)NC1CCCC1 | 34.9* | -0.4 | 6.5 | -1.2 | -17.0 | 5.7
O=C(/C=C/c1ccc(F)cc1)NC(=S)NNC(=O)[C@H]1C[C@@H]1c1ccccc1 | 48.0* | -11.8 | 20.1 | -3.8 | -39.7 | -56.3
O=C(OCc1ccccc1)N(CCF)c1cn(Cc2ccccc2)c(=O)n(Cc2ccccc2)c1=O | -5.4 | 1.4 | 21.2 | -4.8 | nt | nt
COCCn1c(N)c(C(=O)NCC2CCCO2)c2nc3ccccc3nc21 (centres undefined) | -6.2 | 0.4 | 17.7 | -3.0 | nt | nt
O=C(NCCc1c[nH]c2ccccc12)c1cccc(S(=O)(=O)Nc2ccccc2Cl)c1 | 1.6 | -0.4 | 7.9 | -1.6 | nt | nt
O=C(NCc1nnc(SCC(=O)N2CCN(c3ccccc3)CC2)o1)c1ccccc1 | 3.1 | 3.8 | 9.9 | -1.9 | nt | nt
COc1ccc(NC(=O)CCCc2ccccc2)cc1OC | -4.5 | 1.2 | 11.3 | -2.3 | nt | nt
CCN1c2ccccc2S(=O)(=O)c2ccccc21 | 34.2* | -9.5 | 17.1 | -3.8 | 2.1 | -4.8
Cc1ccc(S(=O)(=O)N2CCCCC2CCNC(=O)C(=O)NCc2ccncc2)cc1 (centres undefined) | 3.7 | -1.4 | 2.4 | -0.5 | nt | nt
CCN(CC)c1ccc(/C=N/Nc2ccccc2)c(O)c1 | 44.6* | 0.5 | -1.2 | 0.2 | -108.4 | -20.9
COCCN(C(=O)c1ccccc1Oc1ccccc1)c1c(N)n(CC(C)C)c(=O)[nH]c1=O | 34.7* | -13.9 | 8.2 | -2.1 | -414.8 | -5.3
O=C(NC(c1ccc(Cl)cc1)c1cc(Cl)c2cccnc2c1O)c1cccnc1 (centres undefined) | 30.4* | -11.3 | 5.5 | -0.9 | -0.1 | -8.9
O=C(Nc1ccc(Cl)cc1)Nn1cnnc1 | -12.6 | -2.2 | 8.4 | -1.6 | nt | nt
